Test results reported in PubChem BioAssay (NCATS).
Results filed as inconclusive are left out. A call without a number means that no potency is given here. Activity calls are given as the source filed them. Unless noted, calls follow the shape of the dose curve; as a rule, active = well fitted inhibition curve with a large enough effect; inconclusive = small, poorly fitted or top-dose-only effect; inactive = no such curve, though single readings can be large or run the other way.
Potency is read from the fitted curve at half-maximal effect.

Molecular target: Aldehyde dehydrogenase, mitochondrial (Homo sapiens) (UniProt P05091)
Assay: qHTS for Inhibitors of the Aldehyde Dehydrogenase Family (ALDH2) Confirmatory screens (AID 2061303; active = well fitted inhibition curve with a large enough effect; title and protocol of this record describe different tests; also: nearly all actives have a fitted effect of over 45% in size)
Conditions: ALDH inhibition qHTS; series mostly up to 45.4 µM
In the case of C[N+](C)(C)CC#CCOC(=O)Nc1cccc(Cl)c1, the Potency is reported as 10.1 µM (active). With CN(N=O)c1cc(O)ccc1O the Potency was “inactive”. In the case of CCCN1CCC[C@@H]2Cc3nc(N)ncc3C[C@H]21, the Potency is reported as “inactive”. In the case of NC(=O)COc1c(F)cc(SCCNS(=O)(=O)c2ccccc2)cc1F, the Potency is reported as “inactive”.

System: not listed separately
Assay: qHTS for Inhibitors of the Aldehyde Dehydrogenase Family (ALDH1A2, ALDH1A3, ALDH2, ALDH3A1) (AID 2061307); also: nearly all actives have a fitted effect of over 50% in size; as to potency: test system not described further here
Conditions: ALDH inhibition qHTS; series mostly up to 50.3 µM
For CN(N=O)c1cc(O)ccc1O, the Potency was 2.25 µM (active). With NNC(=O)c1ccc(O)cc1 the Potency was 8.96 µM (active). For CCCN1CCC[C@@H]2Cc3nc(N)ncc3C[C@H]21, the Potency was “inactive”. In the case of NC(=O)COc1c(F)cc(SCCNS(=O)(=O)c2ccccc2)cc1F, the Potency is reported as 11.3 µM (active).

Molecular target: Retinaldehyde dehydrogenase 3 (Homo sapiens) (UniProt P47895)
Assay: qHTS for Inhibitors of the Aldehyde Dehydrogenase Family (ALDH1A3) Validation screen (AID 2061312); also: nearly all actives have a fitted effect of over 45% in size
Conditions: ALDH1A3 enzyme inhibition qHTS validation, fluorescence; series mostly up to 42.4 µM
For CCCN(CCC)[C@@H]1CCc2ccc(O)cc2C1, the Potency was “inactive”. With C[C@]12N[C@H](Cc3ccccc31)c1ccccc12 the Potency was “inactive”. With O=S1(=O)N(CCN2CC=C(c3c[nH]c4cc(F)ccc34)CC2)c2cccc3c2N1CCC3 the Potency was “inactive”. In the case of O=C1CCCN1CC#CCN1CCCC1, the Potency is reported as “inactive”. For COc1ccc(C(CN(C)C)C2(O)CCCCC2)cc1 (stereo unspecified), the Potency was “inactive”. For CS(=N)(=O)CC[C@H](N)C(=O)O (stereo partly specified), the Potency was “inactive”. For CC(C)(C)c1cc(C=C(C#N)C#N)cc(C(C)(C)C)c1O, the Potency was “inactive”. For CCCCc1ccc(C(=O)O)nc1, the Potency was “inactive”. In the case of CC12NC(Cc3ccccc31)c1ccccc12 (stereo unspecified), the Potency is reported as “inactive”. For OC1CCCCC1N1CCC(c2ccccc2)CC1 (stereo unspecified), the Potency was “inactive”. With NCC(O)c1ccc(O)cc1 (stereo unspecified) the Potency was “inactive”. For CCCN(CCC)[C@@H]1CCc2cccc(O)c2C1, the Potency was “inactive”. With C[C@@H]1O[C@@H](O[C@H]2C[C@@H](O)[C@]3(CO)[C@@H]4C(CC[C@]3(O)C2)[C@@]2(O)CC[C@H]([C@@H]3COC(=O)C3)[C@@]2(C)C[C@H]4O)[C@H](O)[C@H](O)[C@H]1O (stereo partly specified) the Potency was “inactive”. With CN(N=O)c1cc(O)ccc1O the Potency was 0.282 µM (active). With O=c1[nH]oc2c1CCNC2 the Potency was “inactive”. In the case of CC(C)NC(C)Cc1ccc(I)cc1 (stereo unspecified), the Potency is reported as “inactive”. With NNC(=O)c1ccc(O)cc1 the Potency was “inactive”. For CC(C)(O)[C@@H]1C2OC(=O)[C@@H]1[C@]1(O)C[C@H]3O[C@]34C(=O)O[C@H]2[C@]14C (tested in a mixture with another compound), the Potency was “inactive”. With c1ccc2cc(CC3=NCCN3)ccc2c1 the Potency was “inactive”. With O=C(N[C@H]1CN2CCC1CC2)c1ccc(Cl)cc1 the Potency was “inactive”. In the case of O=C1NCN(c2ccccc2)C12CCN(CC1COc3ccccc3O1)CC2 (stereo unspecified), the Potency is reported as “inactive”. With NC(=O)COc1c(F)cc(SCCNS(=O)(=O)c2ccccc2)cc1F the Potency was “inactive”. In the case of c1ccc2sc(C3(N4CCCCC4)CCCCC3)cc2c1, the Potency is reported as “inactive”.
